HT1080 IDH1KD tx = toxicity to HT-1080 IDH1 knockdown cells (counter line) | HT-1080 IDH1 knockdown viability, ATP luminescence, 48 h | Potency, µM (titrated, usually from 46.1 µM), hits mostly cytotoxic | hit rate 2% among 360,000 | AID 686971
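HT-1080-IDH1KD cells (IDH1 knocked down), 750/well in RPMI with 5% FBS, treated with compound 48 h at 37 degrees C. Viability by CellTiter-Glo luminescence, normalised to DMSO and no-cell wells; concentration-response curves classed.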
IL-1B inflam inh = blocks inflammasome-driven IL-1 beta release; THP-1 LPS/ATP IL-1B secretion, AlphaLISA, 16 h; stronger effect = lower value; activity change, % at 57.5 µM; hit rate 4.7% among 360,000; AID 743279; in the data active = activity change below about -50%; inconclusive = mostly about -30% to -49%
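Secreted IL-1B measured by AlphaLISA bead assay after 16 h compound exposure of THP-1 cells; compounds (final up to 57.5 uM) added 1 h before LPS (250 ng/mL) and ATP (1.25 mM) stimulation; lower signal means less secretion.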
Giardia killer = kills Giardia lamblia. hit rate 0.15% among 340,000. Giardia lamblia trophozoite viability. activity change, % at 7.66 µM, hits read low; in the data active = activity change below about -80%; inconclusive = between about -30% and that limit;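 note: parasites exposed to compound for two days anaerobically before the ATP read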
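Media and compound were dispensed first, then trophozoites at 100 cells/well; plates sat 48 hrs at 37 deg C without oxygen before ATP luminescence reagent was added and read after 15-30 min at room temperature.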
TGFb inhibitor = TGF-b pathway inhibition; Potency, µM (top dose mostly 46.1 µM), usual class: inhibitors; AID 588855; hit rate 1.2% among 410,000; HepG2 CAGA-GFP TGF-b/SMAD3 reporter, GFP fluorescence, 18 h; TGF-beta stimulated, 500 pg/mL final; note: nearly all actives have a fitted effect of over 65% in size
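HEPG2 CAGA-GFP, 1000 cells/well; 2 h settle, 37 C; cpd via pin tool; TGF-b 500 pg/mL final; 18 h, 37 C; GFP imaging ex488/em500-530; %Activity normalised to -TGF-b and +DMSO controls; CRC fit, curve class.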
HepG2 tox = HepG2 cytotoxicity, counter-screen for TGF-b inhibitors. HepG2 CAGA-GFP viability, ATP luminescence, 18 h. Potency, µM (doses to about 46.1 µM), actives largely listed as cytotoxic. hit rate 0.76% among 410,000. AID 588856
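HepG2 CAGA-GFP cells (1000/well, DMEM with 1% FBS) received compound, then TGF-beta at 500 pg/mL final, and were incubated 18 hours at 37 degrees C. Viability was read by CellTiter-Glo luminescence. Media-only wells were set as complete cell-killing and DMSO as no toxicity.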
HT1080NT lethal = kills 2HG-producing HT-1080-NT fibrosarcoma cells; hit rate 1.6% among 360,000; HT-1080-NT fibrosarcoma viability, CellTiter-Glo ATP luminescence, 48 h; Potency, µM (series often up to 46.1 µM), hits mostly cytotoxic;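 note: NT is the 2HG producing partner of a matched IDH1 knockdown line; nearly all actives have a fitted effect of over 55% in size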
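HT-1080-NT fibrosarcoma cells (2HG-overproducing), 750 cells/well in RPMI with 5% FBS, dosed after 2 h and incubated 48 h at 37C. CellTiter-Glo luminescence normalized to DMSO and no-cell wells; concentration-response curves fitted and classed.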
A number is an active result; 0 = inactive; ? = inconclusive; - = not tested or not shown; ! = not active in a repeat; [ ] = remark or other dose. An excerpt weighted towards active compounds, which were near 6.5% of everything screened. Unless noted, calls come from the whole dose curve; as a rule, active = well fitted curve in the direction sought with a large enough effect; inconclusive = small, poorly fitted or top-dose-only effect, or another doubt; inactive = no such curve, though single readings can be large; an effect the other way counts as inactive or inconclusive.

SMILES	HT1080 IDH1KD tx	IL-1B inflam inh	Giardia killer	TGFb inhibitor	HepG2 tox	HT1080NT lethal
O=C(Cc1ccc(N2CCNC2=O)cc1)N1CCCC(Nc2ccc(F)c(F)c2)C1 (configuration not stated)	2.9µM	0	0	0	0	3.3µM
CCn1cc(CN2CCC(n3nccc3NC(=O)c3ccc(OC)cc3)CC2)cn1	0	0	0	0	0	0
O=C(Nc1ccccc1Cl)C(Cl)C(=O)c1ccccc1 (configuration not stated)	0	-67.7	0	0	0	0
COC(=O)C1=CN(c2ccc(Oc3ccccc3)cc2)C(N)=C(C#N)C1c1cccc(F)c1 (configuration not stated)	0	0	-	-	-	0
COc1ccc(NC(=O)N(C)[C@H]2C[C@H]3c4[nH]c5ccc(-c6ccc(OC)cc6)cc5c4CCN3C[C@H]2[C@H](C)O)cc1	16µM	?	-	?	0	23µM
Nc1nn(-c2ccccc2)c(N)c1N=Nc1ccc2c(c1)OCO2	6.5µM	-97	0	0	0	18µM
COc1cccc2c1OCC(C(=O)OCc1cccnc1)=C2	0	-52.6	0	0	0	0
CN1CCN(c2ccc(CNS(=O)(=O)Cc3ccc(Cl)cc3)cc2)CC1	0	0	0	0	0	0
CCOC(=O)CCC1(C(=O)OC)C(=O)CCCCCC=C1C(=O)OC (configuration not stated)	0	-51	-	0	0	0
O=S(=O)(Nc1cccc2cccnc12)c1ccc(S(=O)(=O)N2CCCC2)cc1	1.3µM	-71	0	?	0	2µM
COCCNc1oc(COc2cccc(C)c2)nc1C#N	0	?	0	0	0	0
C/C(=N/NC(=O)c1cc(-c2cccc([N+](=O)[O-])c2)n[nH]1)c1cccc(O)c1	0	0	0	0	0	0
Cc1ccc(S(=O)(=O)N2CCCCC2)cc1NC(=O)Cn1cnnn1	0	0	0	0	0	0
COCCCNC(=O)c1cccn2c(=O)c3cc4ccccc4cc3nc12	?	-86	0	0	0	0
CC(=O)N(Cc1ccc(F)cc1)C1=C(NCCc2ccccc2)C(=O)c2ccccc2C1=O	5.2µM	-79	0	?	4µM	5.8µM
Cc1ccc2[nH]c3c(=O)n(CCN4CCNCC4)cnc3c2c1	0	0	0	0	0	0
Cc1ccc(Cc2c(C)nc3nc(SCC(=O)NC4CCC(C)CC4)nn3c2C)cc1 (configuration not stated)	-	-	-	?	0	-
CC[C@]12c3[nH]c4ccc(Cl)cc4c3CCN1C(=O)[C@@H](CC(=O)NCCc1ccccn1)C[C@@H]2C(=O)N1CCN(C(=O)C2CC2)CC1	0	0	0	0	0	0
O=[N+]([O-])c1cc(S(=O)(=O)Nc2ccccc2)ccc1Nc1ccccc1	0	0	0	?	0	7.3µM
CCCCN(Cc1ccccc1)C(=O)CN(C)S(=O)(=O)c1ccc2c(c1)c(=O)n(C)c(=O)n2C	-	-	-	?	0	-
CCCCc1c(-c2ccccc2OC)ncn1Cc1cccc(-c2ccccc2)c1	?	-97.7	-	-	-	20.6µM
COCC(C)n1c(-c2ccc3c(c2)NC(=O)CO3)csc1=Nc1ccc(OC(F)F)cc1 (configuration not stated)	?	0	0	?	13µM!	21µM!
FC(F)(F)c1nnc2c(Sc3ccc(Cl)cc3)nc3ccccc3n12	0	-52	0	?	0	?
COc1ccc(/C=C/c2c([N+](=O)[O-])c(=O)n(C)c(=O)n2C)cc1O	0	-83	0	0	0	0
CCN(CC)S(=O)(=O)c1ccc(OC(C)C)c(NC(=O)C2=COCCO2)c1	0	0	0	0	0	0
SMILES	HT1080 IDH1KD tx	IL-1B inflam inh	Giardia killer	TGFb inhibitor	HepG2 tox	HT1080NT lethal
CN1c2ccccc2Oc2nnc(N3CCN(Cc4ccccc4)CC3)cc21	0	-96.1	0	0	0	0
CSCCC(C(=O)Nc1c(C)cccc1C)n1c(-c2ccc(-c3ccccc3)cc2)nc2ccccc21 (configuration not stated)	0	0	-	-	-	0
Cc1ccc(S(=O)(=O)N2CCN=C2SC(C)c2ccccc2)cc1 (configuration not stated)	0	0	0	?	0	0
CC1CCCC(C)N1C(=O)c1cccc2c1-c1ccccc1/C2=N/O (configuration not stated)	0	0	0	0	0	0
CC(=O)N1CC(=O)N=C1SCC(=O)Nc1nc(-c2ccccc2)c(-c2ccccc2)s1	?	-77	0	0	0	?
COc1ccc(S(=O)(=O)N2CCc3ccccc32)cc1OC	0	?	?	0	0	0
CCOC(=O)/C=C/C(=O)Nc1nccs1	0	-86	0	0	0	0
CCOC(=O)C1CCCN(C(=O)c2cc3c(-c4cccc(OC)c4)nn(C)c3s2)C1 (configuration not stated)	18µM	0	0	0	0	?
CCOC(=O)c1c(C)[nH]c(C)c1S(=O)(=O)N1CCN(c2cccc(C(F)(F)F)c2)CC1	-	-	-	?	0	-
CC(=O)Nc1c(F)c(F)c(F)c(F)c1F	0	0	0	0	0	0
COc1cccc(NC(=O)Cn2cc(C=O)c3ccccc32)c1	0	0	0	?	0	0
CCOC(=O)c1cnc(-n2nc(C)cc2C)nc1NC1CCCC1	?	0	0	?	11µM	?
COc1ccc(OC)c2c1sc(=NC(=O)C1CCCCC1)n2C	0	0	0	0	0	0
O=C1c2cccc3cccc(c23)C(=O)N1CC1CCN(CC(O)COc2ccc3ccccc3c2)CC1 (configuration not stated)	15µM	-95	0	?	16µM	18µM
CCN(CC)CCCNC(=O)c1cc(-c2ccc(Cl)c(Cl)c2)on1	?	0	0	?	16µM	?
O=C(CN1CCCCC1)N1N=C(c2cccs2)CC1c1cccs1 (configuration not stated)	0	0	0	0	0	0
Cc1nn(C(C)C(=O)NCCCN2CCCCC2C)c(=O)c2c1sc1ccccc12 (configuration not stated)	0	0	0	0	0	0
Cc1ccc(S(=O)(=O)c2ccc(C)cc2)cc1	0	0	0	0	0	0
Cc1ccc(C)c(OCc2cc(C(=O)N3CCN(C(=O)c4ccco4)CC3)no2)c1	0	0	0	0	0	0
Cc1ccc2cccc(OCC(=O)Nc3cccc(S(=O)(=O)N4CCCC4)c3)c2n1	0	-71	0	?	0	0
CCOc1cc(NCCN2CCOCC2)c([N+](=O)[O-])cc1OCC	0	0	0	0	0	0
COc1ccc(CCNc2ncnc3cc(OC)c(OC)cc23)cc1OC	0	-73	0	0	0	0
CC(C)(C)c1ccc(NC(=O)COc2ccc(-n3ccnc3)cc2)cc1	?	0	0	0	0	0
Cc1cn2c(=O)c(C(=O)NCc3ccc4c(c3)OCO4)cnc2s1	0	0	0	0	0	?
O=C(NNC(=S)NC(=O)c1ccc(F)cc1)c1ccncc1	0	0	0	0	0	0
CCOc1ccc(OCc2cccc(C(=O)Nc3ccc(CN4CCCCC4)cc3)c2)cc1	?	-100.1	0	0	10µM	14.6µM
